Results as given in the supplement of paper PMC12350171.
Structures can show the parent of a compound that is named as a salt.

Test system: Haemophilus parainfluenzae
Assay: growth AUC normalised to DMSO control (fraction of control); higher = less growth inhibition, active = hit call of the paper
Conditions: 20 µM;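 active = AUC significantly below DMSO controls by Student t-fit with adjusted P under 0.01; inactive = not significantly reduced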
Summary of the method: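 Pathogens passaged twice anaerobically were inoculated at a starting OD578 of 0.01 into pre-reduced mGAM plates with drug at 20 μM and 1% DMSO, sealed with breathable membranes. Haemophilus parainfluenzae medium was supplemented with hemin and NAD. OD578 was read hourly for 24 h, with three biological replicates. Growth-curve AUC was computed by the trapezoidal rule up to the exponential-to-stationary transition and normalised to DMSO controls on the same plate.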

Row | Structure (SMILES) | growth AUC normalised to DMSO control
1 | NC1CCN(c2c(F)cc3c(=O)c(C(=O)O)cn(C4CC4)c3c2Cl)C1 (stereo not drawn) [Clinafloxacin] | 0.0486 (active)
2 | CCCCc1cc2ccccc2c(OCCN(C)C)n1 [Dimethisoquin hydrochloride] | 0.97 (inactive)
3 | CCC(=O)OCC(=O)[C@@]1(OC(=O)CC)[C@@H](C)C[C@H]2[C@@H]3CCC4=CC(=O)C=C[C@]4(C)[C@@]3(Cl)[C@@H](O)C[C@@]21C [Beclomethasone dipropionate] | 0.969 (inactive)
4 | CN(C)CC/C=C1/c2ccccc2COc2ccc(CC(=O)O)cc21 [Olopatadine hydrochloride] | 0.881 (inactive)
5 | CCC(Cc1c(I)cc(I)c(N)c1I)C(=O)O (stereo not drawn) [Iopanoic acid] | 0.971 (inactive)
6 | CC(C)NC[C@@H](O)COc1ccc(CC(N)=O)cc1 [(R,+) Atenolol] | 0.98 (inactive)
7 | CCN[C@H]1C[C@H](C)S(=O)(=O)c2sc(S(N)(=O)=O)cc21 [Dorzolamide hydrochloride] | 1.03 (inactive)
8 | C=CC[N@@+]12CC[C@@]34c5ccccc5N5/C=C6/[C@H]7C[C@H]8[C@@]9(CC[N@@+]8(CC=C)C/C7=C/CO)c7ccccc7N(/C=C(/[C@@H](C[C@@H]31)/C(=C\CO)C2)[C@H]54)[C@@H]69 [Alcuronium chloride] | 1 (inactive)
9 | CC(=O)NS(=O)(=O)c1ccc(N)cc1 [Sulfacetamide sodic hydrate] | 1.03 (inactive)
10 | Clc1cc(Cl)c(OCC#CI)cc1Cl [Haloprogin] | 0.992 (inactive)
11 | CN(C)CCC(c1ccccc1)c1ccccn1 (stereo not drawn) [Pheniramine maleate] | 0.999 (inactive)
12 | O=C(O)CN(CCN(CC(=O)O)CC(=O)O)CCN(CC(=O)O)CC(=O)O [Pentetic acid] | 1.02 (inactive)
13 | CC(C(=O)O)c1ccc(C(=O)c2cccs2)cc1 (stereo not drawn) [Suprofen] | 0.987 (inactive)
14 | CNC(C)CCC=C(C)C (stereo not drawn) [Isometheptene mucate] | 0.97 (inactive)
15 | CC(=O)Oc1cc(C(F)(F)F)ccc1C(=O)O [Triflusal] | 0.819 (inactive)
16 | CCN(CCO)CCCC(C)Nc1ccnc2cc(Cl)ccc12 (stereo not drawn) [Hydroxychloroquine sulfate] | 1 (inactive)
17 | C#C[C@]1(O)CC[C@H]2[C@@H]3CCC4=C(CCC(=O)C4)[C@H]3CC[C@@]21C [Norethynodrel] | 0.989 (inactive)
18 | O=C(O)Cc1ccccc1Nc1c(Cl)cccc1Cl [Diclofenac sodium] | 0.936 (inactive)
19 | C[C@@H](O)[C@H]1C(=O)N2C(C(=O)O)=C(S[C@@H]3CN[C@H](C(=O)N(C)C)C3)[C@H](C)[C@H]12 [Meropenem] | 0.283 (active)

Row | Structure (SMILES) | growth AUC normalised to DMSO control
20 | Cc1nc2ccccn2c(=O)c1CCN1CCC(C(=O)c2ccc(F)cc2)CC1 [Pirenperone] | 0.982 (inactive)
21 | CO[C@@H]1[C@@H](O[C@@H]2O[C@H](C)[C@@H](O[C@H]3C[C@@](C)(O)[C@@H](OC(=O)CC(C)C)[C@H](C)O3)[C@H](N(C)C)[C@H]2O)[C@@H](CC=O)C[C@@H](C)[C@@H](O)/C=C/C=C/C[C@@H](C)OC(=O)C[C@H]1OC(C)=O [Josamycin] | 0.0327 (active)
22 | CSc1ccc2c(c1)N(CCC1CCCCN1C)c1ccccc1S2 (stereo not drawn) [Thioridazine hydrochloride] | 0.72 (active)
23 | CS(=O)(=O)OCCCCOS(C)(=O)=O [Busulfan] | 1 (inactive)
24 | COC(=O)C1=C(C)NC(C)=C(C(=O)OC(C)C)C1c1cccc2nonc12 (stereo not drawn) [Isradipine] | 1.02 (inactive)
25 | N=C(N=C(N)N)N1CCOCC1 [Moroxidine hydrochloride] | 1 (inactive)
26 | O=C(c1ccc(OCCN2CCCCC2)cc1)c1c(-c2ccc(O)cc2)sc2cc(O)ccc12 [Raloxifene hydrochloride] | 0.974 (inactive)
27 | CCc1nc(N)nc(N)c1-c1ccc(Cl)cc1 [Pyrimethamine] | 0.201 (active)
28 | CNCCC(Oc1ccccc1OC)c1ccccc1 (stereo not drawn) [Nisoxetine hydrochloride] | 1.02 (inactive)
29 | Nc1ccccc1S(N)(=O)=O [o-Sulfanilamide] | 0.898 (inactive)
30 | CCOCCn1c(N2CCCN(C)CC2)nc2ccccc21 [Emedastine difumarate] | 1 (inactive)
31 | CNC(=O)c1c(I)c(C(=O)NCC(=O)Nc2c(I)c(C(=O)O)c(I)c(C(=O)NCCO)c2I)c(I)c(N(C)C(C)=O)c1I [Ioxaglic acid] | 0.921 (inactive)
32 | OCCN1C[C@H](O)[C@@H](O)[C@H](O)[C@H]1CO [Miglitol] | 0.925 (inactive)
33 | CC(=O)OC[C@H]1O[C@@H]([S-])[C@H](OC(C)=O)[C@@H](OC(C)=O)[C@@H]1OC(C)=O.CCP(CC)CC.[Au+] [Auranofin] | 0.189 (active)
34 | c1ccc2c(c1)CCCC2C1=NCCN1 (stereo not drawn) [Tetrahydrozoline hydrochloride] | 0.986 (inactive)
35 | Cc1cc(/C=C/c2ccc3cc(N(C)C)ccc3[n+]2C)c(C)n1-c1ccccc1 [Pyrvinium pamoate] | 1.06 (inactive)
36 | CCCCC1C(=O)N(c2ccccc2)N(c2ccc(O)cc2)C1=O (stereo not drawn) [Oxyphenbutazone] | 1.08 (inactive)
37 | CCN(CC)CCNC(C(=O)OCCC(C)C)c1ccccc1 (stereo not drawn) [Camylofine chlorhydrate] | 0.98 (inactive)
38 | CCN(CC)CCOC(=O)C1(C2CCCCC2)CCCCC1 [Dicyclomine hydrochloride] | 0.87 (inactive)
